{"source": "PubChem BioAssay (NCI)", "note": "The panel holds about 83,000 compounds, 20% with a hit somewhere; the sample as a whole holds those more often.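 Treatment: one concentration, 48 hours, 96-well format. Scoring: percent growth, with anything below 10 considered active.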 A number with no mark means an inactive call. Active and inactive are the calls of the source.", "data": [{"test_system": "MCF7 breast", "assay": "NCI-60 one-dose screen, 48 h (100 = growth as untreated, 0 = no growth, -100 = all killed)", "conditions": "10 µM unless noted", "experimental": "Growth inhibition of the MCF7 human tumor cell line is measured as a screen for anti-cancer activity. Cells are grown in 96 well plates and exposed to the test compound for 48 hours. Compounds are tested at a single concentration, which is 10^-5 M for most compounds. The reported endpoint is percent growth (GI% or GIPRCNT), where numbers from 0 - 100% represent growth inhibition, and numbers from -100% - 0 represent cell death. For example, a value of 40 represents 60% growth inhibition. A value of 0 means no net growth occurred over the course of the experiment. A value of -40 indicates 40% of cells at the beginning of the experiment died by the end of the experiment. A value of -100 means all cells are dead at the end of the experiment.\nNCI-60 Human Tumor Cell Lines Screen was performed using the standard one-dose NCI protocol, which is described in more detail at https://dtp.cancer.gov/discovery_development/nci-60/default.htm.\nCompounds with GIPRCNT values below 10 were considered active. Activity score was based on GIPRCNT using the following formula: […]\nScore is 0 for GIPRCNT values of 100 or above, 50 for GIPRCNT values of 0, and 100 for GIPRCNT values of -100.", "values": [{"smiles": "COc1ccc2cn3c4ccc(O)cc4[nH]c(=O)c3c2c1", "growth": "-5.85% (active)"}, {"smiles": "Cc1cc2c(-c3nc4ccccc4n3C)c(O)c(O)cc2c(O)c1-c1c(C)cc2c(-c3nc4ccccc4n3C)c(O)c(O)cc2c1O", "growth": "19.6%"}, {"smiles": "CC(=O)NNC(=O)c1sc(NC(C)=O)nc1C", "growth": "87.4%"}, {"smiles": "CCOC(=O)NC1=NCC(C)(C)S1", "growth": "100%"}, {"smiles": "COC(=O)/C=C/c1cc(O)c2oc(-c3ccc(O)c(O)c3)c(C(=O)OC)c2c1", "growth": "9.36% (active)"}, {"smiles": "O=C(c1ccccc1)c1ccccc1-c1ccccc1", "growth": "18.1%"}, {"smiles": "O=c1c(N=Nc2nccs2)c(-c2ccccc2)[nH]n1-c1nc(-c2ccccc2)cs1", "growth": "59.1%"}, {"smiles": "CCCCCCCCCCCCCCCCCC1=NCCN1CS(=O)(=O)O", "growth": "30.3%"}, {"smiles": "CC(=O)NCCN", "growth": "104%"}, {"smiles": "Cc1nnc(/N=C2\\NC(=O)/C(=C/C=C/c3ccccc3)S2)s1", "growth": "39.9%"}, {"smiles": "COC(=O)[C@H](Cc1cn(C)cn1)NC(=O)[C@H](Cc1c[nH]c2ccccc12)NC(=O)Nc1cc(C(F)(F)F)cc(C(F)(F)F)c1", "growth": "-58.6% [100 µM] (active)"}, {"smiles": "CCN(CC)c1ccc2nc3ccc(N=Nc4ccc(O)cc4)cc3[n+](-c3ccccc3)c2c1", "growth": "-13.8% (active)"}, {"smiles": "O=Nc1ccc(O)c2ccccc12", "growth": "-37.8% (active)"}, {"smiles": "c1ccc(C(=NNc2nc3ccccc3o2)c2ccccn2)nc1", "growth": "6.93% (active)"}, {"smiles": "COc1cc(-c2cc3cnccc3c3nc(N)c4ccncc4c23)cc(OC)c1OC", "growth": "29.8%"}, {"smiles": "C=C(C)[C@@H]1CC[C@]2(COC(=O)c3ccccc3C(=O)O)CC[C@]3(C)[C@H](CC[C@@H]4[C@@]5(C)CCCNC(C)(C)[C@@H]5CC[C@]43C)[C@@H]12", "growth": "26.3%"}, {"smiles": "C=CN(C)S(C)(=O)=O", "growth": "4.56% (active)"}, {"smiles": "COc1ccc(Cn2cc3c(c2-c2ccccc2)CCc2cnoc2-3)cc1OC", "growth": "11.4%"}, {"smiles": "NC(N)=N/N=C/c1cccc(Br)c1", "growth": "90.5%"}, {"smiles": "c1ccc(Nc2ncc3c(n2)-c2cccn2CC3)cc1", "growth": "13.4%"}, {"smiles": "CC(C)(C)c1ccc([I+]c2ccc(C(C)(C)C)cc2)cc1", "growth": "7.68% (active)"}, {"smiles": "N=C(N)c1ccc(-c2ccc(-c3cc(Cl)cc(Cl)c3)s2)cc1", "growth": "-72.5% (active)"}, {"smiles": "COc1cc2c(c3c1c(=O)c1cccc(F)c1n3C)C=CC(C)(C)O2", "growth": "44.6%"}, {"smiles": "CCCNC(=O)Oc1ccc(/C(=C(/CC)Cc2ccccc2)c2ccc(OCCN(CC)CC)cc2)cc1", "growth": "26.3%"}, {"smiles": "COC(=O)C1CC(=O)N(C(=O)Nc2ccc(Cl)cc2Cl)C1", "note": "(stereo not given)", "growth": "87.6%"}, {"smiles": "[2H]c1nc(=Nc2cc(NC(=O)C=C)c(N(C)CCN(C)C)cc2OC)[nH]c(-c2cn(C([2H])([2H])[2H])c3ccccc23)c1[2H]", "growth": "23.4%"}, {"smiles": "CC(=O)OCC1O[C@@H](OC(C)=O)[C@@H](NC(=O)NS(=O)(=O)c2ccccc2)C(OC(C)=O)[C@@H]1OC(C)=O", "note": "(stereo not given in full)", "growth": "92.6%"}, {"smiles": "NC(N)=Nc1ccc(/C=C2\\C=Cc3ccccc32)cc1", "growth": "25%"}, {"smiles": "O=C(/C=C1\\C(=O)N(Cc2ccc([N+](=O)[O-])cc2)c2ccccc21)c1ccc(OCCN2CCCCC2)cc1", "growth": "-47.5% (active)"}, {"smiles": "Oc1ccccc1/C=N/N=C\\c1ccccc1Cl", "growth": "54.1%"}, {"smiles": "COc1ccc(Cn2cc3c(c2-c2ccc(OC)cc2)CCc2cnoc2-3)cc1", "growth": "4.23% (active)"}, {"smiles": "CC(O)CN(CCO)CCN(CCO)CC(C)O", "note": "(stereo not given)", "growth": "94.5%"}, {"smiles": "O=C(/C=C/c1ccc(Br)cc1)c1ccccc1", "growth": "8.28% (active)"}, {"smiles": "CC(=O)N1N=C(c2ccc(Cl)cc2)CC1c1cn(-c2ccccc2)nc1-c1ccc([N+](=O)[O-])cc1", "note": "(stereo not given)", "growth": "95.9%"}, {"smiles": "CCOC(=O)c1c(C)oc2ncnc(Nc3ccc(C(=O)NCCc4ccccc4)cc3)c12", "growth": "78.6%"}, {"smiles": "O=S(=O)(O)c1ccc2c(c1)Sc1cc(S(=O)(=O)O)ccc1O2", "growth": "106%"}, {"smiles": "OCC(O)C(O)CC1SCCS1", "note": "(stereo not given)", "growth": "103%"}, {"smiles": "COc1ccc(/C=C2\\CCCC3=C2N=C2SC=NN2C3c2ccc(OC)c(OC)c2)cc1OC", "note": "(stereo not given)", "growth": "22.6%"}, {"smiles": "Cc1[nH]n(C(=S)Nc2nc3cc(Cl)c(F)cc3s2)c(=O)c1N=Nc1ccc(F)c(Cl)c1", "growth": "80.8%"}, {"smiles": "CC(=O)Nc1nc(C)c(C(=O)N/N=C/c2cccs2)s1", "growth": "75.7%"}]}]}
